Measurements published in PubChem BioAssay (NCI).
This is part of a sample that, as a whole, favours compounds with a hit. Of some 83,000 tested, about 20% had one in any assay.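 For each line, cells grew in 96-well plates with the test compound present at a single concentration for 48 hours.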 A number with no mark means an inactive call. The source made the active and inactive calls. The calls were made as follows: active = growth percent below 10; inactive = the rest.

How the values were obtained:
Assay in all cases: NCI-60 one-dose screen, 48 h (100 = growth as untreated, 0 = no growth, -100 = all killed)
Conditions in all cases: 10 µM unless noted
SR leukemia = system: SR leukemia
RPMI-8226 leukemia = system: RPMI-8226 leukemia
OVCAR-5 ovarian = system: OVCAR-5 ovarian
OVCAR-4 ovarian = system: OVCAR-4 ovarian
SK-OV-3 ovarian = system: SK-OV-3 ovarian
IGROV1 ovarian = system: IGROV1 ovarian
OVCAR-3 ovarian = system: OVCAR-3 ovarian
HS 578T breast = system: HS 578T breast
NCI/ADR-RES ovarian = system: NCI/ADR-RES ovarian
OVCAR-8 ovarian = system: OVCAR-8 ovarian

| Structure (SMILES) | growth (SR leukemia) | growth (RPMI-8226 leukemia) | growth (OVCAR-5 ovarian) | growth (OVCAR-4 ovarian) | growth (SK-OV-3 ovarian) | growth (IGROV1 ovarian) | growth (OVCAR-3 ovarian) | growth (HS 578T breast) | growth (NCI/ADR-RES ovarian) | growth (OVCAR-8 ovarian) [%] |
| --- | --- | --- | --- | --- | --- | --- | --- | --- | --- | --- |
| O=C1CC(=O)N2CSCN(C(c3ccccc3)c3nc4ncncc4[nH]3)C2=N1 (stereo unspecified) | 118% | 107% | 111% | 107% | 113% | 99.3% | 107% | 107% | 99.3% | – |
| c1cc(-c2nc3ccc4[nH]ncc4c3c3c2CCCC3)[nH]n1 | 7.95% (active) | 55.1% | 89% | 89.6% | 9.7% (active) | 44.5% | – | – | 78.8% | 70.2 |
| C#Cc1nc(/C=C/C(=O)c2nccn2C)cs1 | -40.8% (active) | -39.9% (active) | -87.4% (active) | 33.7% | -59.7% (active) | -59.1% (active) | -64.4% (active) | -6.46% (active) | -26.1% (active) | – |
| c1ccc(C(c2nc3ncncc3[nH]2)N2CSc3nc4ncncc4n3C2)cc1 (stereo unspecified) | 84.9% | 29.4% | 62.4% | 27.1% | 23.1% | 77.6% | 38.6% | 77.2% | 44.4% | – |
| NC(N)=Nc1ccc(Oc2cccc(Nc3ccc(Br)c(C(F)(F)F)c3)c2)cc1 | -43.5% (active) | -44.1% (active) | 40.3% | 39.8% | 67.4% | 0.582% (active) | 13.7% | 9.28% (active) | 93.7% | – |
| Oc1cccc2ccc(-c3nnc(SCc4ccc(O)c5ncccc45)o3)nc12 | 26.1% | 2.55% (active) | 40.9% | 20.5% | 12.3% | 13.4% | 2.66% (active) | 8.45% (active) | 17.3% | – |
| Cc1ccc2c(c1)Oc1nc(N)c(C#N)c(N)c1C2Sc1ccc(F)cc1 (stereo unspecified) | -15.6% (active) | -24.1% (active) | -93.5% (active) | -99.3% (active) | -94.5% (active) | -91.3% (active) | -88.1% (active) | -38.1% (active) | -89.4% (active) | – |
| COc1cc2c(cc1OC)C(Sc1ccc(F)cc1)c1c(nc(N)c(C#N)c1N)O2 (stereo unspecified) | 0.989% (active) | -28% (active) | -88.2% (active) | -66.1% (active) | -21.6% (active) | -85.7% (active) | -58.9% (active) | -4.38% (active) | -46.4% (active) | – |
| COC(=O)/C=C/c1c(C2(C)NC(=O)c3ccccc3N2)c(=O)oc2ccc(Cl)cc12 (stereo unspecified) | 108% | 94.7% | 101% | 98.7% | 106% | 68.1% | 102% | 90.9% | 98.3% | – |
| CC1=NC2=NN3C(=NN2C(c2ccccc2)=C1)N=NC(c1ccc(Br)cc1)=C3c1ccc(Br)cc1 | 102% | 111% | 104% | 108% | 116% | 99.3% | 114% | 105% | 119% | – |
| O=C(NNc1nc2cc(F)ccc2n2cccc12)c1ccncn1 | 8.74% (active) | 16.8% | 45% | -6.78% (active) | – | 15.5% | 5.01% (active) | 42.8% | 5.87% (active) | 18.7 |
| COc1cc2oc(-c3cccc(NC(=O)c4cc(N)ccc4Cl)c3)cc(=O)c2c(OC)c1OC | 82.6% | 60.2% | 109% | 97.6% | 124% | 99.5% | 104% | 114% | 100% | – |
| COc1cc(-c2nn(C(C)(C)C)cc2-c2ccnc(NCCCNS(=O)(=O)c3ccc(F)cc3)n2)ccc1Cl | 48.8% | 75.1% | 82.3% | 54.2% | 104% | 61.6% | 90.7% | 81% | 79.9% | – |
| Nc1nc(Nc2ccccc2SSc2ccccc2Nc2nc(N)nc(-c3ccc4ccccc4c3)n2)nc(-c2ccc3ccccc3c2)n1 | -25.5% (active) | 84.3% | 99.3% | 83.9% | 112% | 47.6% | 106% | 86.2% | 19.5% | – |
| Cc1ccc(-c2nnc(SCc3ccc(O)c4ncccc34)n2-c2ccccc2)cc1 | 12.1% | 7.99% (active) | 37.5% | 13.8% | 5.69% (active) | 8.07% (active) | 16.2% | -3.23% (active) | 2.09% (active) | – |
| O=S(=O)(NCCCNc1nccc(-n2cnc3ccccc32)n1)c1ccc(C(F)(F)F)cc1 | 75.4% | 69.7% | 96.3% | 66.7% | 92.5% | 98.1% | 96.8% | 78.3% | 81.1% | – |
| C#C[C@]1(O)CC[C@H]2[C@@H]3CC=C4c5sc(-c6ccc7c(c6)OCO7)nc5CC[C@]4(C)[C@H]3CC[C@@]21C | 16.9% | -15.3% (active) | 36.3% | 34.9% | 52.3% | 34.8% | -13.2% (active) | -9.35% (active) | 39.2% | – |
| COc1cc(-c2nnc(SCc3ccc(O)c4ncccc34)n2-c2ccccc2)cc(OC)c1OC | 15.5% | 3.25% (active) | 33.2% | 6.79% (active) | 1.71% (active) | 8.92% (active) | 6.44% (active) | 20.3% | 0.665% (active) | – |
| CC(c1ccccc1)N1CSc2nc3ncncc3n2C1 (stereo unspecified) | 88.2% | 26.4% | 39.7% | 27.1% | 24.8% | 45.5% | 33.1% | 64.2% | 26.7% | – |
| COc1ccc(-c2nc3cccc(O)c3c(=O)n2Cc2ccccc2)cc1COc1ccc(NC(C)=O)cc1 | 27.5% [3 µM] | 44.5% [3 µM] | 64.2% [3 µM] | 83% [3 µM] | 67.2% [3 µM] | 41.6% [3 µM] | 66.9% [3 µM] | 63.8% [3 µM] | 51.1% [3 µM] | – |
| O=c1c2ccccc2nc(COc2ccccc2)n1NS(=O)(=O)c1ccc(Cl)cc1 | 57.6% | 95.6% | 91.2% | 95.2% | – | 61.7% | 103% | 75% | 73% | 92 |
| O=C(NNc1nc2cc(F)ccc2n2c(CN3CCCC3)ccc12)c1cnccn1 | 4.32% (active) | 20.6% | 33.5% | 14.1% | 16.8% | 13.8% | 4.58% (active) | 68.1% | 0.656% (active) | – |
| COc1cc(-c2nn(C(C)(C)C)cc2-c2ccnc(NCCCNS(=O)(=O)c3ccc(Cl)cc3)n2)ccc1Cl | 37.7% | 66.1% | 79.5% | 39.2% | 93.9% | 50.8% | 73.5% | 70.5% | 67% | – |
| COc1cc(OC)c(/C=C/S(=O)(=O)Cc2ccc(OC)c(NC(=O)CCC(=O)NO)c2)c(OC)c1 | 14.2% | 16.9% | 33.9% | 45.3% | 32.6% | 13.4% | 6.69% (active) | 16.2% | 10.2% | – |
| NC(N)=Nc1ccc(Oc2cccc(NC(N)=Nc3ccc(Cl)c(C(F)(F)F)c3)c2)cc1 | 7.43% (active) | 41.4% | 48.1% | 62.4% | 54.9% | -10.5% (active) | 30.8% | 35.8% | 95.4% | – |
| COc1cc(Cn2cc3c(c2)-c2onc(CN4CCCC4)c2CC3)cc(OC)c1OC | 97.9% | 88% | 99% | 72.7% | 108% | 101% | 100% | 97.7% | 94.9% | – |
| Brc1ccccc1/C=N/Nc1nc(N/N=C/c2ccccc2Br)nc(N2CCOCC2)n1 | 63.9% | 65% | 111% | 96.2% | 114% | 89.7% | 85.2% | 114% | 91.5% | – |
| CC1=NC2=NC(=O)/C(=C3/N=C(C)C=C(c4ccccc4)N3N)NN2C(c2ccccc2)=C1 | 116% | 111% | 101% | 96.7% | 98.8% | 70.1% | 108% | 116% | 108% | – |
